Reference: PubChem BioAssay (NCATS)
Results filed as inconclusive are left out. The source made the active and inactive calls. Unless noted, the call rests on the fitted dose curve; in most records, active means well fitted curve in either direction with a large enough effect (not every such curve was filed as active); inconclusive means small, poorly fitted or top-dose-only effect, or another doubt; inactive means flat fitted curve, though single readings scatter.

Columns and labels:
[1] = AP1 Signaling Pathway (AID 357);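 further: ME-180 reporter cells stimulated with EGF at its EC50 level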
Method in brief: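 Titration-series screen for positive or negative modulators of EC50 EGF-induced signaling in ME-180 cells carrying an AP-1-driven beta-lactamase reporter. After 5 hours at 37 degrees Celsius, CCF4 460nm/530nm emission ratio gave %Activity; AC50 values derived.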

[2] = biological target: Cytochrome P450 1A2 (Homo sapiens) (UniProt P05177); test: p450-cyp1a2 (AID 410; calls by dose curve)
Sequence of Cytochrome P450 1A2 (Homo sapiens) (P05177 whole entry, looked up): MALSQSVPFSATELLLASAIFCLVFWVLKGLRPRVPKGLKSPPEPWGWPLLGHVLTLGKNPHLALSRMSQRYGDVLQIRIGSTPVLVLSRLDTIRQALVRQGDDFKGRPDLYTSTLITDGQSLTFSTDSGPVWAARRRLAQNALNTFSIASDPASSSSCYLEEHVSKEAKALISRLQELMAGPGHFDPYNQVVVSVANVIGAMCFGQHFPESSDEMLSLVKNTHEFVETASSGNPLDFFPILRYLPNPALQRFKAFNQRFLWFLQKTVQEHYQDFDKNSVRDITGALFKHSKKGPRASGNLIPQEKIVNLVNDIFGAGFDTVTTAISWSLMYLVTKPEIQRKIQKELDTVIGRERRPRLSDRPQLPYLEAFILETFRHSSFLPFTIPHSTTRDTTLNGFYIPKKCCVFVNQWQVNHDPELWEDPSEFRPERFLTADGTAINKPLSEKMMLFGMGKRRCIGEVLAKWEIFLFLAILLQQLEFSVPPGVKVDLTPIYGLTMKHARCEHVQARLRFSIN
Method in brief: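 Human CYP1A2 (20nM) demethylated Luciferin-ME at its Km (100uM) in 100mM KPO4. After 10 min compound preincubation, NADPH regeneration ran the reaction 60 min at room temperature. Luciferin was read by luminescence, normalized to 57 uM furafylline.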

[3] = NFAT Signaling Pathway (AID 444);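 further: carbachol stimulus at about its EC50 of 1 µM final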
Method in brief: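 Read-out: CCF4 FRET ratio (460 nm/530 nm) after 1 h RT dye loading, used for %activity and AC50 from titration series. Cells: Jurkat NFAT-β-lactamase/M1 line, treated with compound plus 1 uM carbachol for 5 h, 37 °C.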

[4] = Stat Signaling Pathway (AID 446);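 further: ME-180 cervical cancer cells given 40 pM IL-6 alongside compound; SIE-controlled beta-lactamase reporter measured as 460/530 nm FRET emission ratio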
Method in brief: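 IL-6/STAT signaling read in ME-180 cells via an SIE beta-lactamase reporter. Stimulus was 40 pM IL-6 (its AC50) for 5 hrs, so both activation and inhibition register.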

[5] = Cell Viability - BJ (AID 421; calls by dose curve;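 further: potency means the concentration at half of the fitted maximal effect; cells exposed to compound for 40 hours at 37 °C before readout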); details: BJ fibroblast viability, qHTS
Method in brief: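 Quantitative HTS: ATP depletion in BJ cells after 40 hr compound exposure in complete culture medium, detected with CellTiter-Glo; AC50 from standard Hill fits.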

[6] = Cell Viability - Jurkat (AID 426;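 active means dose-dependent loss of cell ATP signal giving a full or clear fitted curve, ranked by lower potency value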; further: potency means the concentration at half of the fitted maximal effect); details: qHTS
Method in brief: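 Jurkat (clone E6-1, human T-cell leukemia) cells, 5000/well in complete medium, were exposed to compound for 40 hr at 37 °C. Viability was read as intracellular ATP by CellTiter-Glo luminescence; AC50 came from Hill fits of concentration-response data.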

[7] = Cell Viability - Hek293 (AID 427;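 active means compounds whose dose-response curve shows a full or clear partial loss of cell viability, called from curve shape rather than a numeric limit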;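 further: potency means the concentration at half of the fitted maximal effect; cells exposed to compound for 40 hours at 37 °C before reading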); details: qHTS
Method in brief: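 AC50 values derive from Hill-modelled concentration-response of ATP-based luminescence, normalized between DMSO-only and 100 uM tamoxifen controls. Cells were exposed in complete culture medium for 40 hr at 37 °C before detection.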

[8] = Cell Viability - HepG2 (AID 433; calls by dose curve;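 further: potency means the concentration at half of the fitted maximal effect; potency for ATP loss meaning cytotoxicity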); details: qHTS
Method in brief: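 HepG2 cells, 1500 per well, treated 40 hr at 37 °C in complete medium; viability from intracellular ATP by CellTiter-Glo luminescence. Normalized to DMSO and 100 uM tamoxifen; AC50 from Hill fit of qHTS concentration-response.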

[9] = Cell Viability - MRC5 (AID 434; calls by dose curve;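 further: potency means the concentration at half of the fitted maximal effect; potency reflects cytotoxicity seen as loss of intracellular ATP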); details: MRC5 lung fibroblast viability, qHTS
Method in brief: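 qHTS cytotoxicity in human lung fibroblast MRC5 cells; 40 hr treatment, 37 °C; cellular ATP by luciferase luminescence; DMSO = 0%, 100 uM tamoxifen = 100% inhibition; Hill-fit AC50.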

[10] = Cell Viability - SK-N-SH (AID 435; calls by dose curve;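 further: potency means the concentration at half of the fitted maximal effect; compound exposure lasted 40 h at 37 °C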); details: SK-N-SH neuroblastoma cell viability qHTS
Method in brief: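 SK-N-SH neuroblastoma cells (1500/well) treated 40 h at 37 °C in complete medium; viability read as cellular ATP by CellTiter-Glo luminescence. Normalized to DMSO and 100 uM tamoxifen; AC50 from Hill fits of qHTS concentration-response.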

Measured: Potency

C[C@]1(C2CCCC2)Cc2cc(OCC(=O)O)c(Cl)c(Cl)c2C1=O
inactive: [1] | [2] | [3] | [4]

CCc1cccc2c3c([nH]c12)[C@@](CC)(CC(=O)O)OCC3
inactive: [1] | [2] | [3] | [4]

COc1ccc(CCC(=O)c2c(O)cc(O[C@@H]3O[C@H](CO)[C@@H](O)[C@H](O)[C@H]3O[C@@H]3O[C@@H](C)[C@H](O)[C@@H](O)[C@H]3O)cc2O)cc1O
inactive: [5] > 92 µM | [6] > 92 µM | [7] > 92 µM | [8] > 92 µM | [9] > 92 µM | [10] > 92 µM

CCN1CCN(C(=O)N[C@@H](C(=O)N[C@@H]2C(=O)N3[C@@H]2SC(C)(C)[C@@H]3C(=O)O)c2ccccc2)C(=O)C1=O
inactive: [3] | [4]

C=C1C[C@]23C[C@@]1(O)CC[C@H]2[C@@]12C=C[C@H](O)[C@@](C)(C(=O)O1)[C@H]2[C@@H]3C(=O)O
inactive: [5] > 92 µM | [6] > 92 µM | [7] > 92 µM | [8] > 92 µM | [9] > 92 µM | [10] > 92 µM

CC(C)C[C@H](NC(=O)[C@@H]1O[C@H]1C(=O)O)C(=O)NCCCCN=C(N)N
inactive: [1] | [2] | [3] | [4]
